Results: PubChem BioAssay AID602281 (The Scripps Research Institute Molecular Screening Center, 2012)
Screen size: about 360,000 compounds; about 2,900 (0.81%) were called active.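 The calls were made as follows: active = inhibition above the mean inhibition across every tested compound plus 3 SD (cut at about 22% in these data); inactive = the rest.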 This excerpt belongs to a sample that is enriched for actives.

molecular target: Perilipin-5 (Homo sapiens) + 1-acylglycerol-3-phosphate O-acyltransferase ABHD5 (Homo sapiens) (UniProt Q00G26+Q8WTS1); experiment: ABHD5-PLIN5 interaction inhibitors, primary screen, cell lysate, split luciferase complementation, luminescence (AID 602281);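 also: 0% = DMSO only wells and the 100% control is not disclosed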; details: Split G. princeps luciferase complementation, 4 h, at 4 µM, hits give high values
Sequence (Q00G26 whole entry, looked up): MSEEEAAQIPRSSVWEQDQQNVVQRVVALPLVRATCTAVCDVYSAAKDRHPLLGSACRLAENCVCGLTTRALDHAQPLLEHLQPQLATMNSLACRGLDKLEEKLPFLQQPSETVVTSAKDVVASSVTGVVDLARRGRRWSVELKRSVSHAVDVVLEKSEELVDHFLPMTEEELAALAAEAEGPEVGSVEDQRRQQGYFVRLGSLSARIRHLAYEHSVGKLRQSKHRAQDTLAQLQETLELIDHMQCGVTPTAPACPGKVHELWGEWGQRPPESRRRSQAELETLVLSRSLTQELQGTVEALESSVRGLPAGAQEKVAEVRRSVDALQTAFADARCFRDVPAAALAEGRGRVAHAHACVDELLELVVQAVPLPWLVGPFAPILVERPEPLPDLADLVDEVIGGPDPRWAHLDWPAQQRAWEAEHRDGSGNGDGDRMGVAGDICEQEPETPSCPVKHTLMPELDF
Sequence (Q8WTS1 whole entry, looked up): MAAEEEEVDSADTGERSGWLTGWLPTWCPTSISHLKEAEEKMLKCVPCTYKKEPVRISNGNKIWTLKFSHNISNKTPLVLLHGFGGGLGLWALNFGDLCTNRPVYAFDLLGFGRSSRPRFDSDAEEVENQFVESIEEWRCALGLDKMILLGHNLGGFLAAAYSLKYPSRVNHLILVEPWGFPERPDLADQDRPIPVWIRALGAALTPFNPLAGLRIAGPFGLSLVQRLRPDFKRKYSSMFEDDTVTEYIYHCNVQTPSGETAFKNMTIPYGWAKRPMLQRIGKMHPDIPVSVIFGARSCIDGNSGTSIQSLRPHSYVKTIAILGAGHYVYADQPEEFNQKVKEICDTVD

Compound | inhibition
CCc1ccccc1NC(=O)/C(=C/c1ccccc1)c1ccccc1 | -13.9% (inactive)
O=C1C(Cl)=C(Oc2ccccc2)C(=O)c2ccccc21 | 84.3% (active)
COc1ccc(S(=O)(=O)Nc2ccc3oc(C)c(C(C)=O)c3c2)cc1 | 4.01% (inactive)
CC(C)CNC(=S)NNC(=O)c1nn(C)cc1Cl | -4.74% (inactive)
COC(=O)[C@@]12C[C@@H](CC(=O)NCc3cccc(C(F)(F)F)c3)C(=O)N(Cc3ccco3)C1=CCC(C)(C)C2 | -1.98% (inactive)
Cc1cc(C)nc(SCc2nnc(SCC(=O)Nc3ncc(C)s3)n2Cc2ccco2)n1 | 19.3% (inactive)
O=C(Nc1ccccc1)c1nnsc1S(=O)(=O)c1ccc(Cl)cc1 | 58.3% (active)
CC(=O)c1ccc(N=C2SCCCN2C(=O)C2CCCCC2)cc1 | -0.57% (inactive)
CCc1ccccc1NC(=O)c1cc(-c2ccc3c(c2)OCO3)on1 | -4.14% (inactive)
CCC(C(=O)OCCN(CC)CC)c1ccccc1 (stereo unspecified) | 49.6% (active)
CCc1ccc(NC(=O)CSc2nnc(-c3cnccn3)n2Cc2ccco2)cc1 | 23.2% (active)
N#Cc1ccccc1S(=O)(=O)N1CCN(C(=O)c2cc(-c3ccccc3)nn2-c2ccccc2)CC1 | -8.95% (inactive)
COc1ccc(CNC(=O)/C(C#N)=C/c2cccc(OC)c2OC)cc1 | 36% (active)
O=C1OCCOC2CCCc3oc(-c4ccccc4)c1c32 (stereo unspecified) | -3.07% (inactive)
CC1=NN(C(C)C)C(=O)C1 | -11.8% (inactive)
O=C(Cn1cnc2c(nnn2-c2ccccc2)c1=O)N1CCC(Cc2ccccc2)CC1 | 7.96% (inactive)
CC(C)Cc1nn2c(=O)cc(O)nc2s1 | 4.21% (inactive)
Cc1cccc(NC(=O)c2ccc(OCC(=O)NCc3ccccc3)cc2)c1C | -5.25% (inactive)
Cc1ccnc(NC(=O)CCC(=O)N(CC(=O)NCc2ccccc2)Cc2ccco2)c1 | 1.15% (inactive)

Compound | inhibition
O=C(CSc1nnc(CNC(=O)c2ccc(F)cc2)o1)Nc1ccc2c(c1)OCO2 | -2.58% (inactive)
O=C(O)c1cc2ccccc2c(=O)s1 | 10.5% (inactive)
Nn1c(SCc2ccccc2)nnc1C1CCCCC1 | 7.84% (inactive)
CCCOC1CCCN(C(=O)c2cc(COc3cncc(Cl)c3)on2)C1 (stereo unspecified) | 1.32% (inactive)
CC(C)n1cnc2c(NCc3ccccc3)cc(OCC3CCN(C)CC3)cc21 | 52.1% (active)
O=C(Cn1c(=O)n(Cc2ccco2)c(=O)c2ccccc21)NCC1CCCO1 (stereo unspecified) | -2.17% (inactive)
O=C1C=CC(=O)N1c1ccc(N2CCCCC2)cc1 | 29% (active)
O=C(COC(=O)c1ncc(Cl)c(Cl)c1Cl)NCc1cccs1 | 0.28% (inactive)
Fc1cccc(Cc2c(-c3ccc(Cl)cc3)nc3ccc(Cl)cn23)c1 | 11.5% (inactive)
COc1ccc(C2SCCN2S(=O)(=O)c2ccccc2)cc1OC (stereo unspecified) | -4.96% (inactive)
COc1ccc(N/C=C(\C2OC(=O)c3ccccc32)[N+](=O)[O-])cc1 (stereo unspecified) | 42.9% (active)
CC(OC(=O)CCCOc1ccccc1)C(=O)Nc1ccc(Cl)cn1 (stereo unspecified) | -0.81% (inactive)
Cc1cc(N2CCCC2=O)cc(C)c1S(N)(=O)=O | -1% (inactive)
Cc1cccc(CS(=O)(=O)c2ncc(Cl)c(C(=O)Nc3ccc(F)cc3)n2)c1 | 53.6% (active)
CCC1(c2ccccc2)NC(=O)N(CC(=O)Nc2ccccc2C(=O)NC2CCCC2)C1=O (stereo unspecified) | -4.04% (inactive)
O=C(NCCS(=O)(=O)NCc1ccc(Cl)cc1)c1ccccc1 | -6.46% (inactive)
O=C(CCC(=O)OCC(F)(F)C(F)F)NCc1ccccc1 | -6.31% (inactive)
O=C(CN1C2CCC1CC(NC(=O)C1CC1)C2)NCc1ccccc1 (stereo unspecified) | -2.07% (inactive)
COC(=O)c1ccc(COC(=O)C2CCN(S(=O)(=O)c3c(Cl)cccc3Cl)CC2)o1 | 1.49% (inactive)

Compound | inhibition
Cc1nc([N+](=O)[O-])nn1C12CC3CC(CC(Br)(C3)C1)C2 | -11.4% (inactive)
Cc1ccnc(NC(=O)CCC(=O)N(CC(=O)NCCc2ccccc2)Cc2cccs2)c1 | 1.17% (inactive)
COC(=O)C[C@H]1C[C@@H]2c3cc(N(C)C)ccc3O[C@@H]2[C@H](CO)O1 | 0.67% (inactive)
COc1ccc(CCNC(=O)CN(c2ccccc2)S(C)(=O)=O)cc1OC | 6.8% (inactive)
CN=C(c1ccccc1)c1c(C)cccc1C | 4.42% (inactive)
CCC(=O)N1CCc2cc(Br)c(S(=O)(=O)NCCN3CCCCC3CC)cc21 (stereo unspecified) | 6.34% (inactive)
COc1ccc(CN(C)Cc2nc3cc(OC)c(OC)cc3c(=O)[nH]2)c(OC)c1 | 3.55% (inactive)
CCCCN(CCCC)CCNC(=O)CN1C(=O)COc2ccc(S(=O)(=O)N3CCOCC3)cc21 | -1.64% (inactive)
CC1(C)CC(=O)C=C(c2cccc3c2Oc2ccccc2S3)C1 | -12.2% (inactive)
COc1ccc(C(C(=O)NCc2ccccc2)n2c(=O)c(-c3ccccc3)nc3ccccc32)cc1 (stereo unspecified) | 18.6% (inactive)
CCOCCCNC(=O)c1ccc(CS(=O)(=O)c2cccc(C(F)(F)F)c2)o1 | 9.27% (inactive)
CCN(CC)S(=O)(=O)c1cccc(-c2n[nH]c(=S)n2/N=C/c2ccc(C(=O)OC)cc2)c1 | -11.2% (inactive)
O=C(Cn1ncc(N2CCCC2)c(Br)c1=O)c1ccc(Cl)cc1 | 3.08% (inactive)
Cc1nc2sc(C(c3ccco3)N3CCOCC3)c(O)n2n1 (stereo unspecified) | 26.3% (active)
O=[N+]([O-])c1ccc(N=NNc2ccc([N+](=O)[O-])cc2)cc1 | -4.36% (inactive)
NC1=NC(=O)S/C1=C\c1ccc(O)cc1 | 7.71% (inactive)
COc1ccc(NC(=O)ON=C2c3ccccc3-c3ccccc32)cc1 | -4.58% (inactive)
CCNC(=O)CC1C(=O)N(c2ccc(OC)cc2)C(=O)N1CCOC (stereo unspecified) | 2.8% (inactive)
